Measurements from publication PMC5540273 (PLoS ONE, 2017).
Read-outs that look alike come from different tables or passages of the source.

Tests used:
GRK1 = details: concentration: 1 μM, replicates: in singlicate; n = 1
GRK2 = tested on: T1, GRK2; details: concentration: 1 μM, replicates: in singlicate; n = 1
T1 construct: gene ADRBK1

GRK3 = tested on: T2, GRK3; details: concentration: 1 μM, replicates: in singlicate; n = 1
T2 construct: gene ADRBK2

GRK4 = details: concentration: 1 μM, replicates: in singlicate; n = 1
GRK7 = details: concentration: 1 μM, replicates: in singlicate; n = 1
GSK3A = details: concentration: 1 μM, replicates: in singlicate; n = 1
GSK3B = details: n = 1
HASPIN = tested on: T3, HASPIN; details: concentration: 1 μM, replicates: in singlicate; n = 1
T3 construct: gene GSG2

HCK = details: concentration: 1 μM, replicates: in singlicate; n = 1
HIPK1 = details: concentration: 1 μM, replicates: in singlicate; n = 1
HIPK2 = details: concentration: 1 μM, replicates: in singlicate; n = 1
HIPK3 = details: concentration: 1 μM, replicates: in singlicate; n = 1
HIPK4 = details: concentration: 1 μM, replicates: in singlicate; n = 1
HPK1 = details: concentration: 1 μM, replicates: in singlicate; n = 1
HUNK = details: concentration: 1 μM, replicates: in singlicate; n = 1
ICK = details: concentration: 1 μM, replicates: in singlicate; n = 1
IGF1R = details: concentration: 1 μM, replicates: in singlicate; n = 1
IKK-alpha = tested on: T4, IKK-alpha; details: concentration: 1 μM, replicates: in singlicate; n = 1
T4 construct: gene CHUK

IKK-beta = tested on: T5, IKK-beta; details: concentration: 1 μM, replicates: in singlicate; n = 1
T5 construct: gene IKBKB

IKK-epsilon = tested on: T6, IKK-epsilon; details: concentration: 1 μM, replicates: in singlicate; n = 1
T6 construct: gene IKBKE

[1] = concentration: 1 μM, replicates: in singlicate
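Also: KINOMEscan kinase panel screen.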

## COc1ccc(Nc2nccc(N3CCC(NC(=O)Nc4ccc5c(c4)OCO5)C3)n2)cc1 (centres unmarked) [GSK1379745]
GRK1
  %Inh: 13%
GRK2
  %Inh: 0%
GRK3
  %Inh: 20%
GRK4
  %Inh: 15%
GRK7
  %Inh: 0%
GSK3A
  %Inh: 0%
GSK3B; [1]
  %Inh: 7%
HASPIN
  %Inh: 13%
HCK
  %Inh: 0%
HIPK1
  %Inh: 0%
HIPK2
  %Inh: 0%
HIPK3
  %Inh: 23%
HIPK4
  %Inh: 9%
HPK1
  %Inh: 67%
HUNK
  %Inh: 11%
ICK
  %Inh: 0%
IGF1R
  %Inh: 0%
IKK-alpha
  %Inh: 7%
IKK-beta
  %Inh: 9%
IKK-epsilon
  %Inh: 12%

## Nc1nc(-c2ccccn2)c(-c2ccnc3ccccc23)s1 [GW548057]
GRK1
  %Inh: 1%
GRK2
  %Inh: 0%
GRK3
  %Inh: 58%
GRK4
  %Inh: 0%
GRK7
  %Inh: 0%
GSK3A
  %Inh: 8%
GSK3B; [1]
  %Inh: 5%
HASPIN
  %Inh: 26%
HCK
  %Inh: 4%
HIPK1
  %Inh: 17%
HIPK2
  %Inh: 5%
HIPK3
  %Inh: 15%
HIPK4
  %Inh: 0%
HPK1
  %Inh: 20%
HUNK
  %Inh: 8%
ICK
  %Inh: 7%
IGF1R
  %Inh: 9%
IKK-alpha
  %Inh: 8%
IKK-beta
  %Inh: 0%
IKK-epsilon
  %Inh: 22%

## Oc1ccc2ncnc(Nc3ccc(OCc4ccccc4)cc3)c2c1 [GI262866]
GRK1
  %Inh: 7%
GRK2
  %Inh: 0%
GRK3
  %Inh: 6%
GRK4
  %Inh: 18%
GRK7
  %Inh: 0%
GSK3A
  %Inh: 0%
GSK3B; [1]
  %Inh: 0%
HASPIN
  %Inh: 17%
HCK
  %Inh: 0%
HIPK1
  %Inh: 0%
HIPK2
  %Inh: 58%
HIPK3
  %Inh: 6%
HIPK4
  %Inh: 0%
HPK1
  %Inh: 41%
HUNK
  %Inh: 8%
ICK
  %Inh: 7%
IGF1R
  %Inh: 0%
IKK-alpha
  %Inh: 7%
IKK-beta
  %Inh: 16%
IKK-epsilon
  %Inh: 0%

## Cl.O=S(=O)(c1cccc(F)c1)c1ccc(Nc2ncnc3cc(Br)sc23)cc1Cl [GSK306886]
GRK1
  %Inh: 4%
GRK2
  %Inh: 0%
GRK3
  %Inh: 0%
GRK4
  %Inh: 0%
GRK7
  %Inh: 0%
GSK3A
  %Inh: 21%
GSK3B; [1]
  %Inh: 31%
HASPIN
  %Inh: 0%
HCK
  %Inh: 0%
HIPK1
  %Inh: 0%
HIPK2
  %Inh: 0%
HIPK3
  %Inh: 23%
HIPK4
  %Inh: 0%
HPK1
  %Inh: 29%
HUNK
  %Inh: 57%
ICK
  %Inh: 0%
IGF1R
  %Inh: 0%
IKK-alpha
  %Inh: 0%
IKK-beta
  %Inh: 41%
IKK-epsilon
  %Inh: 0%

## CCC(CC)(CC)n1cnc2c(N)ncnc21 [SKF-97620]
GRK1
  %Inh: 40%
GRK2
  %Inh: 16%
GRK3
  %Inh: 0%
GRK4
  %Inh: 8%
GRK7
  %Inh: 14%
GSK3A
  %Inh: 0%
GSK3B; [1]
  %Inh: 35%
HASPIN
  %Inh: 9%
HCK
  %Inh: 9%
HIPK1
  %Inh: 17%
HIPK2
  %Inh: 10%
HIPK3
  %Inh: 19%
HIPK4
  %Inh: 8%
HPK1
  %Inh: 0%
HUNK
  %Inh: 34%
ICK
  %Inh: 32%
IGF1R
  %Inh: 0%
IKK-alpha
  %Inh: 30%
IKK-beta
  %Inh: 8%
IKK-epsilon
  %Inh: 0%

## Cc1cc(N2CCC(NS(=O)(=O)c3ccc(F)cc3)CC2)nc(Nc2cccc(C#N)c2)n1.O=C(O)C(F)(F)F [GSK1653537]
GRK1
  %Inh: 0%
GRK2
  %Inh: 0%
GRK3
  %Inh: 16%
GRK4
  %Inh: 22%
GRK7
  %Inh: 0%
GSK3A
  %Inh: 0%
GSK3B; [1]
  %Inh: 0%
HASPIN
  %Inh: 0%
HCK
  %Inh: 0%
HIPK1
  %Inh: 0%
HIPK2
  %Inh: 47%
HIPK3
  %Inh: 0%
HIPK4
  %Inh: 0%
HPK1
  %Inh: 43%
HUNK
  %Inh: 25%
ICK
  %Inh: 0%
IGF1R
  %Inh: 0%
IKK-alpha
  %Inh: 12%
IKK-beta
  %Inh: 2%
IKK-epsilon
  %Inh: 7%

## Nc1nc(-c2ccc3c(N)n[nH]c3c2)cc(N2CCCCC2)n1 [GSK2228768]
GRK1
  %Inh: 0%
GRK2
  %Inh: 0%
GRK3
  %Inh: 30%
GRK4
  %Inh: 0%
GRK7
  %Inh: 0%
GSK3A
  %Inh: 0%
GSK3B; [1]
  %Inh: 0%
HASPIN
  %Inh: 0%
HCK
  %Inh: 0%
HIPK1
  %Inh: 0%
HIPK2
  %Inh: 0%
HIPK3
  %Inh: 0%
HIPK4
  %Inh: 0%
HPK1
  %Inh: 32%
HUNK
  %Inh: 0%
ICK
  %Inh: 0%
IGF1R
  %Inh: 0%
IKK-alpha
  %Inh: 0%
IKK-beta
  %Inh: 0%
IKK-epsilon
  %Inh: 29%

## CSc1ccc(NC2=C(c3ccccc3Cl)C(=O)NC2=O)cc1 [SB-342411]
GRK1
  %Inh: 0%
GRK2
  %Inh: 0%
GRK3
  %Inh: 0%
GRK4
  %Inh: 3%
GRK7
  %Inh: 0%
GSK3A
  %Inh: 81%
GSK3B; 1 µM
  %Inh: 29%
HASPIN
  %Inh: 0%
HCK
  %Inh: 0%
HIPK1
  %Inh: 8%
HIPK2
  %Inh: 0%
HIPK3
  %Inh: 31%
HIPK4
  %Inh: 0%
HPK1
  %Inh: 0%
HUNK
  %Inh: 0%
ICK
  %Inh: 40%
IGF1R
  %Inh: 6%
IKK-alpha
  %Inh: 0%
IKK-beta
  %Inh: 0%
IKK-epsilon
  %Inh: 44%

## Nc1nccc2scc(-c3ccc4c(c3)CCN4C(=O)Cc3cc(F)ccc3F)c12 [GSK2587663]
GRK1
  %Inh: 0%
GRK2
  %Inh: 0%
GRK3
  %Inh: 40%
GRK4
  %Inh: 0%
GRK7
  %Inh: 0%
GSK3A
  %Inh: 17%
GSK3B; [1]
  %Inh: 1%
HASPIN
  %Inh: 0%
HCK
  %Inh: 0%
HIPK1
  %Inh: 0%
HIPK2
  %Inh: 0%
HIPK3
  %Inh: 6%
HIPK4
  %Inh: 0%
HPK1
  %Inh: 28%
HUNK
  %Inh: 14%
ICK
  %Inh: 0%
IGF1R
  %Inh: 13%
IKK-alpha
  %Inh: 5%
IKK-beta
  %Inh: 0%
IKK-epsilon
  %Inh: 5%

## O=C(Nc1ccccc1)Nc1ccc(Oc2ccc3nccn3n2)cc1
GRK1
  %Inh: 11%
GRK2
  %Inh: 0%
GRK3
  %Inh: 0%
GRK4
  %Inh: 17%
GRK7
  %Inh: 0%
GSK3A
  %Inh: 14%
GSK3B; [1]
  %Inh: 0%
HASPIN
  %Inh: 0%
HCK
  %Inh: 7%
HIPK1
  %Inh: 26%
HIPK2
  %Inh: 0%
HIPK3
  %Inh: 0%
HIPK4
  %Inh: 4%
HPK1
  %Inh: 0%
HUNK
  %Inh: 9%
ICK
  %Inh: 0%
IGF1R
  %Inh: 0%
IKK-alpha
  %Inh: 0%
IKK-beta
  %Inh: 0%
IKK-epsilon
  %Inh: 0%
